The whole screen tested about 39,000 compounds, of which about 1,500 (3.8%) were called active. Shown is part of a subset that was picked to be rich in actives.
System: HSkMC (human skeletal muscle cells)
Assay: cytotoxicity call (relative viability < 0.9)
Conditions: 10 µM

Row | SMILES | cytotoxicity call
1 | COC(=O)C1=CO[C@@H](O[C@@H]2O[C@H](CO)[C@@H](O)[C@H](O)[C@H]2O)/C(=C\CO)[C@@H]1CC(=O)OCCc1ccc(O)cc1 | inactive
2 | Cc1noc(C)c1NC(=O)N(C)C[C@@H]1OCCCC[C@H](C)Oc2ccc(NS(=O)(=O)c3ccc(Cl)cc3)cc2C(=O)N([C@H](C)CO)C[C@@H]1C | inactive
3 | O=C1[C@H]2C=NN[C@@H]2C(=O)N1Cc1ccccc1 | inactive
4 | Cc1cc(C)c2c(c1)[C@@H](N(Cc1cc(C(F)(F)F)cc(C(F)(F)F)c1)c1nnn(C)n1)CCCN2C[C@H]1CC[C@H](C(=O)O)CC1 | active
5 | CN(C)S(=O)(=O)c1ccc(CN)cc1 | inactive
6 | C[C@H]1CCCCO[C@@H](CN(C)Cc2ccc(C(F)(F)F)cc2)[C@@H](C)CN([C@@H](C)CO)C(=O)c2cc(N(C)C)ccc2O1 | inactive
7 | O=C1CN(S(=O)(=O)Cc2ccccc2)C[C@@H]2[C@H](c3ccc(C#Cc4ccc(F)cc4)cc3)[C@H](CO)N12 | active
8 | CO[C@@H]1[C@@H](OC(=O)c2ccc(C)[nH]2)[C@@H](O)[C@@H](Oc2ccc3c(c2C)OC(=O)[C@H](NC(=O)c2[nH]cc(CC(=O)Nc4cc5ccc(O[C@@H]6OC(C)(C)[C@H](OC)[C@@H](OC(=O)c7ccc(C)[nH]7)[C@H]6O)c(C)c5oc4=O)c2C)C3)CC1(C)C | active
9 | COc1ccccc1S(=O)(=O)N[C@H]1CC[C@H](CCNC(=O)C2CCOCC2)O[C@H]1CO | inactive
10 | Cc1nn(C)c(COc2ccc(N3CCN(S(=O)(=O)N(C)C)CC3)cc2)c1-c1cccc2c(CCCOc3cccc4ccccc34)c(C(=O)O)n(CCN3CCNCC3)c12 | inactive
11 | COc1ccc([Si](C)(C)[C@@H]2[C@@H](CC(=O)N3Cc4ccccc4C[C@H]3CO)O[C@]3(C(=O)N(Cc4ccc(N5CCC5=O)cc4)c4ccccc43)[C@H]2C)cc1 | inactive
12 | C[C@@H]1CCCCO[C@H](CN(C)Cc2ccccc2)[C@H](C)CN([C@@H](C)CO)C(=O)c2cc(NC(=O)Nc3ccc(C(F)(F)F)cc3)ccc2O1 | active
13 | C[C@H](CO)N1C[C@H](C)[C@@H](CN(C)S(=O)(=O)c2ccccc2)Oc2ccc(NS(=O)(=O)c3ccc(F)cc3)cc2CC1=O | inactive
14 | C[C@H]1CCCCO[C@H](CN(C)Cc2ccc(C(F)(F)F)cc2)[C@@H](C)CN([C@@H](C)CO)C(=O)c2cc(N(C)C)ccc2O1 | inactive
15 | C[C@H](CO)N1C[C@H](C)[C@@H](CN(C)Cc2ccc(-c3ccccc3)cc2)Oc2c(NC(=O)Nc3ccccc3)cccc2C1=O | inactive
16 | C[C@H](CO)N1C[C@H](C)[C@@H](CN(C)C(=O)C2CCCCC2)OCCCC[C@H](C)Oc2ccc(NS(=O)(=O)c3cccs3)cc2C1=O | inactive
17 | C[C@H](CO)N1C[C@H](C)[C@H](CN(C)C(=O)Nc2ccc(C(F)(F)F)cc2)Oc2ccc(NC(=O)Nc3ccccc3)cc2C1=O | active
18 | COc1ccc(NC(=O)Nc2cccc3c2O[C@H](CN(C)Cc2ccc(C(F)(F)F)cc2)[C@@H](C)CN([C@@H](C)CO)C3=O)cc1 | inactive
19 | CO[C@H]1CN(C)C(=O)c2cc(NC(=O)Nc3cccc(Cl)c3)ccc2OC[C@H](C)N(C(=O)Nc2c(C)noc2C)C[C@H]1C | inactive
20 | C[C@H]1CN([C@@H](C)CO)C(=O)Cc2cc(NC(=O)Nc3ccc(F)cc3)ccc2O[C@@H]1CN(C)Cc1ccc(Cl)c(Cl)c1 | active
21 | O=C(C[C@H]1C[C@@H]2c3cc(NS(=O)(=O)c4ccc(F)cc4)ccc3O[C@@H]2[C@@H](CO)O1)NCc1cccc(F)c1 | inactive
22 | COc1ccc(CN(C)C[C@@H]2Oc3c(NC(=O)c4ccc(-c5nccs5)cc4)cccc3C(=O)N([C@H](C)CO)C[C@H]2C)cc1 | active

Row | SMILES | cytotoxicity call
23 | C[C@@H]1CCCCO[C@H](CN(C)Cc2ccncc2)[C@@H](C)CN([C@H](C)CO)C(=O)c2cc(NS(C)(=O)=O)ccc2O1 | inactive
24 | C[C@H]1CN([C@@H](C)CO)C(=O)c2cc(NC(=O)Nc3ccccc3)ccc2O[C@H]1CN(C)Cc1ccc(C(F)(F)F)cc1 | inactive
25 | C[C@H](CO)N1C[C@H](C)[C@H](CN(C)CC2CC2)OCCCC[C@H](C)Oc2ccc(NC(=O)Nc3ccc(C(F)(F)F)cc3)cc2C1=O | inactive
26 | Cc1ccc(S(=O)(=O)N(C)C[C@@H]2Oc3ccc(NS(=O)(=O)c4c(C)noc4C)cc3CC(=O)N([C@H](C)CO)C[C@H]2C)cc1 | inactive
27 | Cc1ccc(S(=O)(=O)N(c2cccc(-n3cc(CCC(=O)NO)nn3)c2)S(=O)(=O)c2ccc(C)cc2)cc1 | active
28 | C[C@H]1[C@H]([Si](C)(C)F)[C@@H](CC(=O)N2Cc3ccccc3C[C@H]2CO)O[C@]12C(=O)N(c1ccccc1)c1ccccc12 | inactive
29 | C[C@H](CO)N1C[C@H](C)[C@H](CN(C)S(C)(=O)=O)Oc2c(NC(=O)CCCCCC(=O)Nc3ccccc3N)cccc2C1=O | inactive
30 | OCc1ncc[nH]1 | inactive
31 | C[C@@H]1CN([C@@H](C)CO)C(=O)c2cc(NC(=O)CCC(F)(F)F)ccc2O[C@@H](C)CCCCO[C@H]1CN(C)C(=O)C1CCCCC1 | inactive
32 | COC(=O)c1c(C(=O)OC)c2n(c(=O)c1-c1ccccc1)[C@@H]1c3ccccc3O[C@@](COCc3ccc(OC)cc3)([C@@H]1CO[Si](C)(C)C(C)(C)C)N2C | inactive
33 | Cc1noc(C)c1NC(=O)N(C)C[C@H]1Oc2ccc(NC(=O)Nc3ccc(C(F)(F)F)cc3)cc2C(=O)N([C@H](C)CO)C[C@@H]1C | inactive
34 | COc1ccc(S(=O)(=O)Nc2ccc3c(c2)C(=O)N([C@H](C)CO)C[C@H](C)[C@H](CN(C)S(=O)(=O)c2cn(C)cn2)OCCCC[C@H](C)O3)cc1 | inactive
35 | COc1ccc(CN(C)C[C@H]2OCCCC[C@@H](C)Oc3ccc(NC(=O)Nc4cccc5ccccc45)cc3C(=O)N([C@H](C)CO)C[C@H]2C)cc1 | inactive
36 | Cc1ccc(S(=O)(=O)Nc2ccc3c(c2)C(=O)N([C@@H](C)CO)C[C@@H](C)[C@H](CN(C)Cc2ccc(C(F)(F)F)cc2)OCCCC[C@H](C)O3)cc1 | inactive
37 | Cc1noc(C)c1NC(=O)Nc1ccc2c(c1)C(=O)N([C@@H](C)CO)C[C@@H](C)[C@@H](CN(C)C(=O)C1CCCCC1)OCCCC[C@@H](C)O2 | inactive
38 | CC(C)(C(=O)O)c1ccc(C(O)CCCN2CCC(C(O)(c3ccccc3)c3ccccc3)CC2)cc1.Cl (centres undefined) | inactive
39 | Cc1noc(C)c1NC(=O)Nc1cccc2c1O[C@H](CN(C)S(C)(=O)=O)[C@@H](C)CN([C@H](C)CO)C2=O | inactive
40 | C=CCC[C@@H](Cc1ccc(F)cc1)C(=O)OC[C@@H](Cc1c[nH]c2ccccc12)NC(=O)[C@H](CC=C)CC(=O)N(CCO)Cc1ccccc1 | active
41 | C[C@H]1CN([C@@H](C)CO)C(=O)c2cc(C#CC3(O)CCCC3)cnc2O[C@H]1CN(C)C(=O)C1CCCCC1 | inactive
42 | O=C(NCc1csnn1)c1csnn1 | inactive
43 | CC1(C)CNCC(=O)NC1 | inactive
44 | Cc1noc(C)c1NC(=O)N(C)C[C@H]1Oc2ccc(NS(=O)(=O)c3c(C)noc3C)cc2C(=O)N([C@@H](C)CO)C[C@@H]1C | inactive

From the antibiotic and cytotoxicity screens of Wong et al. (2023)
